Laboratory results from PubChem BioAssay (NCI).
This is part of a sample that, as a whole, favours compounds with a hit. Of some 83,000 tested, about 20% had one in any assay.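 Testing used 96-well plates and a 48-hour single-concentration exposure. Example: -40 means 40% of the starting cells died.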 Values without a mark were called inactive. Activity calls are given as the source filed them. The calls were made as follows: active = growth percent below 10; inactive = the rest.

Tested on: HL-60(TB) leukemia
Assay: NCI-60 one-dose screen, 48 h (100 = growth as untreated, 0 = no growth, -100 = all killed)
Settings: 10 µM unless noted

Compound | growth
Cc1ccc(C(=O)NCCCNc2nccc(-n3ccc4cccnc43)n2)cc1 | 105%
O=c1oc2ccccc2c(Cl)c1Cl | 41.4%
Cc1ccc2c(n1)C(=O)C(Oc1ccc(F)cc1)=CC2=O | 54%
O=C1c2ccc3c4c(ccc(c24)C(=O)N1CCCCO)C(=O)N(CCCCO)C3=O | 7.09% (active)
Nc1nc(Cl)c2c(ncn2Cc2ccc(CCl)cc2)n1 | 90.5%
O=C1CCC(C(=O)NCCNCCNC(=O)C2CCC(=O)N2)N1 (configuration not stated) | 89.2%
O=C(Nc1cccc(-n2ccc3c(NC(=O)c4ccccc4)nccc32)c1)Nc1ccc(Cl)c(C(F)(F)F)c1 | -22.8% (active)
Fc1ccc(-c2nn3c(-c4cc(C(F)(F)F)cc(C(F)(F)F)c4)nnc3s2)cc1 | 92.2%
CCOC(=O)/C=C\C(=O)NC(N)=O | 74.9%
CN1CCN(c2ccc(Nc3ncc4[nH]c(=O)n(Cc5ccccc5N)c4n3)cc2)CC1 | 97.2%
OC(c1ccc(Cl)cc1)(c1ccc(Cl)cc1)C(O)(c1ccc(Cl)cc1)c1ccc(Cl)cc1 | 51.2%
O=C(Cn1nnc2ccccc21)Nc1ccc(-c2nc3ccccc3s2)cc1 | 90.8%
c1cc2c(cc1-c1cnc3nonc3n1)OCO2 | 0.978% (active)
Clc1ccccc1-c1nc2ccccc2[nH]1 | 74.4%
Cn1c(=O)c(C#N)c(-c2ccco2)n2c(S(=O)(=O)Cc3ccccc3)nnc12 | 103%
CC(C)=CCC[C@](C)(O)[C@H]1CC[C@]2(C)[C@@H]1CC[C@@H]1[C@@]3(C)C/C(=C/c4ccco4)C(=O)C(C)(C)[C@@H]3CC[C@]12C | 119%
COc1ccc(-c2nc(SCCC(C)C)nc(N/N=C\c3ccccc3O)c2C#N)cc1 | 83.6%
COc1ccc(/C=C/C(=O)c2cc3c(N)c(C(=O)Nc4ccccc4Cl)sc3nc2C)cc1 | 4.2% (active)
Clc1ccc(/C=N/Nc2nc3ccccc3s2)c(Cl)c1 | 98.5%
O=[N+]([O-])c1ccc(N=Nc2ccc(O)cc2O)cc1 | 32.5%
COc1ccc(C(=O)NC(=O)Nc2ccc3c(c2)NC(=O)/C3=C\c2[nH]c(C)c(C(=O)O)c2C)c(F)c1 | 80.8%
C=C1C(=O)O[C@H]2[C@H]1CC/C(COC(=O)/C=C\C(=O)NCc1ccc(Cn3c(=O)sn(CCCl)c3=O)cc1)=C\CC[C@@]1(C)O[C@@H]21 | -19.4% (active)
Clc1ccc(N2N=C(c3cccc(Nc4ccncc4)c3)CC2c2ccccc2)cc1 (configuration not stated) | 85.4%
CCS/C(Nc1ccccc1)=C(\C#N)C(=O)Nc1ccc(OC)cc1 | -15.6% (active)
O=C1C(Cl)=C(Nc2cccc3cc4ccccc4nc23)C(=O)c2ccccc21 | 47.8%
C=CC(C)(O)CCC1C(=C)CCC2C(C)(C)CCCC12C (configuration not stated) | 82.1%
Fc1ccc(-c2cc(C(Cl)Cl)no2)cc1 | 136%
